Laboratory results from the supplement of paper PMC7726561.
Whole data set: some 1,400 sequences, median “thermal melting temperature (Tm) of peptide-HLA complex” near 60, cut for the lowest 2% near 45. Only a selection was taken, and the lowest values are over-represented in it overall.

B1: unnamed (peptide)
chain: SPTLPAARSSL
B2: unnamed (peptide)
chain: NPKNPGLWL
B3: unnamed (peptide)
chain: TPRVPDNSL
B4: unnamed (peptide)
chain: SPDLVRVQL
B5: unnamed (peptide)
chain: RPAAGFVAGL
B6: unnamed (peptide)
chain: KPWLRALQL
B7: unnamed (peptide)
chain: MPFPNIRSAEL
B8: unnamed (peptide)
chain: TPNDRFILL
B9: unnamed (peptide)
chain: LPWASTHSL
B10: unnamed (peptide)
chain: AALPFVRQAGL
B11: unnamed (peptide)
chain: VPNQKRLTLL
B12: unnamed (peptide)
chain: KPYPIAEVEQL
B13: unnamed (peptide)
chain: FDPALLEF
B14: unnamed (peptide)
chain: YPPNPWREI
B15: unnamed (peptide)
chain: LPSWGRAEL
B16: unnamed (peptide)
chain: GPDEAKIKALL

Molecular target: HLA-B*07:02
Assay: thermal melting temperature (Tm) of peptide-HLA complex; higher = more thermostable pHLA complex
Conditions: C1R-B*07:02
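Note: lysates heated 10 min at 37–73 °C, complexes pulled down with pan-HLA I antibody, peptide signal by DIA-MS relative to 37 °C, Tm where half the complex is unfolded.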

Row | Sequence | thermal melting temperature
1 | B15 | 62.8 °C
2 | B9 | 58.1 °C
3 | B2 | 61 °C
4 | B5 | 57 °C
5 | B13 | 42.6 °C
6 | B7 | 58.2 °C
7 | B12 | 42.7 °C
8 | B10 | 42.3 °C
9 | B4 | 60.7 °C
10 | B8 | 60.4 °C
11 | B1 | 56.9 °C
12 | B11 | 62.4 °C
13 | B3 | 60.7 °C
14 | B14 | 59.3 °C
15 | B6 | 59.7 °C
16 | B16 | 60 °C
